The values that follow come from PubChem BioAssay (Tox21).

Several values for one entry are separate records, joined by “and”; a condition that tells them apart may be missing. Identical values can stand only once. Results filed as inconclusive are left out. The source holds several records for some structures; these can differ, active in one and inactive in another. Activity calls are given as the source filed them. The call rests on the fitted dose curve; in most records, active means well fitted curve in the direction sought with a large enough effect in the repeat runs; inconclusive means weak or mixed curves; inactive means no such curve, though single readings can be large; an effect the other way counts as inactive or inconclusive.

Test [1] in a line: qHTS RealTime-Glo MT Cell Viability Assay in HEK293 cells - 16 hour (AID 1224872). Further: nearly all actives have a fitted effect of over 50% in size. Further: potency means the concentration at half of the fitted maximal effect. An outline of the steps:
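Reads taken at 0, 8, 16, 24, 32 and 40 h from the same wells. HEK293 cells (600/well) carried RealTime-Glo reagents from seeding, with compound added after a 5 h settle at 37 C.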
On the technique in general: qHTS replaces the single test concentration by a dilution series.

Test [2] is described as follows: qHTS RealTime-Glo MT Cell Viability Assay in HepG2 cells - 8 hour (AID 1224873). Further: nearly all actives have a fitted effect of over 55% in size. The procedure, abridged: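 HepG2 cells (600/well) mixed with RealTime-Glo MT reagent, settled 5 h at 37 C/5% CO2 before compound addition. Nonlytic NanoLuc luminescence from viable-cell prosubstrate reduction read repeatedly during 40 h treatment at 37 C.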
Test [3] is described as follows: qHTS RealTime-Glo MT Cell Viability Assay in HEK293 cells - 40 hour (AID 1224874). Further: nearly all actives have a fitted effect of over 50% in size. Further: potency means the concentration at half of the fitted maximal effect. The following applies: RealTime-Glo luminescence; max response: stronger effect = lower value. The procedure, abridged:
(§1)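 qHTS format; HEK293 cells with NanoLuc/prosubstrate reagent, 37 C/5% CO2 for 5 h pre-dosing; compounds 23 nL in DMSO; luminescence at each time point reflects viable cells.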

A short description of test [4]: A CellTox Green Cytotoxicity Assay to monitor cytotoxicity in HEK293 cells - 24 hour (AID 1224875). Further: nearly all actives have a fitted effect of over 45% in size. Further: potency means the concentration at half of the fitted maximal effect. An outline of the steps:
(§2)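 Each value comes from one timepoint of a single continuous run in which HEK293 cells with CellTox Green were exposed to compound for up to 40 h at 37 C, dye fluorescence rising with cell death.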

A short description of test [5]: A CellTox Green Cytotoxicity Assay to monitor cytotoxicity in HepG2 cells - 16 hour (AID 1224876). Further: nearly all actives have a fitted effect of over 45% in size. Further: potency means the concentration at half of the fitted maximal effect. An outline of the steps:
(§3)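 Continuous culture of HepG2 cells with a membrane-impermeant DNA dye; rising fluorescence marks dead cells. Compound exposure lasted up to 40 h at 37 C, with reads every 8 h from 0 h.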

Test [6] in a line: qHTS RealTime-Glo MT Cell Viability Assay in HepG2 cells - 32 hour (AID 1224877). Further: nearly all actives have a fitted effect of over 55% in size. Further: potency means the concentration at half of the fitted maximal effect. The procedure, abridged: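 HepG2 suspension premixed with RealTime-Glo reagents is plated at 600 cells per well and left 5 h at 37 C/5% CO2. Compounds in DMSO then go in, and bioluminescence reflecting viable cell number is recorded over 40 h.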
A short description of test [7]: A CellTox Green Cytotoxicity Assay to monitor cytotoxicity in HepG2 cells - 24 hour (AID 1224878). Further: nearly all actives have a fitted effect of over 45% in size. Further: potency means the concentration at half of the fitted maximal effect. An outline of the steps:
as §3

Test [8] is described as follows: A CellTox Green Cytotoxicity Assay to monitor cytotoxicity in HepG2 cells - 40 hour (AID 1224879). Further: nearly all actives have a fitted effect of over 40% in size. Further: potency means the concentration at half of the fitted maximal effect. An outline of the steps: as §3
A short description of test [9]: qHTS RealTime-Glo MT Cell Viability Assay in HEK293 cells - 0 hour (AID 1224880). Further: nearly all actives have a fitted effect of over 45% in size. Further: potency means the concentration at half of the fitted maximal effect. The procedure, abridged:
as §1

Test [10] is described as follows: A CellTox Green Cytotoxicity Assay to monitor cytotoxicity in HEK293 cells - 32 hour (AID 1224881). Further: nearly all actives have a fitted effect of over 40% in size. Further: potency means the concentration at half of the fitted maximal effect. The procedure, abridged:
as §2
On the % scale 0 is the no-effect control and ±100 the full control effect.

On to `C=CCOC(=O)C(=C)C`, for which the Potency result in test [1], in [2], in test [4], in [5], in [6] and in test [7] was “inactive” in each case. Besides, the Potency result in test [8], in test [9] and in test [10] was “inactive” in each case. For the same compound, the max response in test [3] was 2.76% (inactive) and 2.11% (inactive).
Take `CCCCCC1C(=O)CCC1CC(=O)OC` (stereo not given): the Potency result in test [1], in test [2], in test [4], in [5], in test [6] and in [7] was “inactive” throughout. The Potency result in test [8], in [9] and in test [10] was “inactive” in each case. The max response in test [3] was 0.863% (inactive) and -10.7% (inactive).
Take `Nc1ccc2c(c1)C(=O)c1ccccc1C2=O`: the Potency result in test [1], in test [2], in [4], in [5], in test [6] and in test [7] was “inactive” each time. The Potency result in [8], in [9] and in test [10] was “inactive” throughout. Further, the max response in [3] is -23.1% (inactive) and -12.6% (inactive).
Consider `Cc1ccc(N)c([N+](=O)[O-])c1`, for which the Potency entry in test [1], in [2], in [4], in test [5], in [6] and in [7] was “inactive” each time. Also, the Potency result in test [8], in test [9] and in test [10] was “inactive” throughout. For the same compound, the max response in [3] is 2.67% (inactive) and 2.77% (inactive).
Take `Brc1nc2ccccc2s1`: the Potency result in [1], in test [2], in [4], in test [5], in [6] and in test [7] was “inactive” throughout. In addition, the Potency entry in test [8], in [9] and in test [10] was “inactive” in each case. Further, the max response in test [3] is 0.941% (inactive) and 3.88% (inactive).
On to `Cc1ccc(S(=O)(=O)NCl)cc1`, for which the Potency entry in [1], in test [2], in test [4], in test [5], in test [6] and in [7] was “inactive” throughout. Besides, the Potency entry in test [8], in [9] and in [10] was “inactive” in each case. Besides, the max response in [3] was 4.42% (inactive) and 3.53% (inactive).
`COC(=O)c1ccc(C)cc1`: the Potency entry in test [1], in test [2], in test [4], in [5], in test [6] and in test [7] was “inactive” in each case. Further, the Potency result in test [8], in test [9] and in [10] was “inactive” throughout. The max response in [3] was 1.02% (inactive) and 6.36% (inactive).
With `CC(=O)O[C@]1(C(C)=O)CC[C@H]2[C@@H]3C=C(Cl)C4=CC(=O)CC[C@]4(C)[C@H]3CC[C@@]21C`, the Potency is 21.8 µM (active) in test [1]; 21.8 µM (active) and 10.7 µM (active) in [3]; 2.18 µM (active) and 1.69 µM (active) in [9]. Besides, the Potency result in [2], in test [4], in test [5], in test [6], in test [7] and in [8] was “inactive” throughout. Besides, in [10], the Potency result is “inactive”.
With `CCCCCC=O`, the Potency entry in test [1], in test [2], in [4], in [5], in [6] and in [7] was “inactive” in each case. Besides, the Potency entry in test [8], in test [9] and in [10] was “inactive” each time. Besides, the max response in [3] was -0.468% (inactive) and 7.09% (inactive).
Consider `CCCCCCCCCCC(CO)CCCCCCCC` (stereo not given), for which the Potency entry in [1], in test [2], in test [4], in [5], in [6] and in [7] was “inactive” throughout. Moreover, the Potency entry in [8], in [9] and in test [10] was “inactive” in each case. Moreover, the max response in test [3] was 5.36% (inactive) and 2.58% (inactive).
Turning to `Cc1ccc(C(C)(C)C)c(O)c1`, the Potency result in [1], in test [2], in test [6] and in test [9] was “inactive” in each case. Further, in [3], the max response was -23.8% (inactive) and -20.7% (inactive). In addition, the Potency in test [4] is 23.8 µM (active) and 24.5 µM (active); in test [5], 38.9 µM (active); in [7], 38.9 µM (active); in test [8] it was 34.7 µM (active); in test [10], 23.8 µM (active) and 21.9 µM (active).
In the case of `Cc1ccc(/C(=C\CN2CCCC2)c2ccccn2)cc1`, the Potency entry in [1], in test [2], in [4], in test [5], in test [6] and in [7] was “inactive” each time. For the same compound, the Potency result in test [8], in test [9] and in test [10] was “inactive” in each case. Further, the max response in [3] is -3.85% (inactive).
As for `[Na+]`, the Potency result in test [1], in test [2], in [4], in test [5], in test [7] and in test [8] was “inactive” in each case. Also, the Potency entry in test [9] and in test [10] was “inactive” each time. Also, the max response in [3] is 3.11% (inactive) and 3.69% (inactive). In addition, the Potency entry in test [6] was “inactive and 49 µM (active)”.
With `CCCCCCC(C)O` (stereo not given), the Potency result in [1], in test [2], in test [4], in test [5], in [6] and in test [7] was “inactive” in each case. Further, the Potency result in test [8], in [9] and in test [10] was “inactive” throughout. For the same compound, the max response in [3] was 1.85% (inactive) and 4.03% (inactive).
For the compound `CC(C)[C@@H]1CC[C@@H](C)CC1=O`, the Potency entry in [1], in test [2], in test [4], in [5], in [6] and in [7] was “inactive” throughout. Also, the Potency entry in test [8], in [9] and in test [10] was “inactive” each time. In [3], the max response was -0.963% (inactive) and 5.54% (inactive).
Consider `O=Cc1ccccc1C=O`, for which the Potency entry in test [1], in test [2], in test [4], in test [5], in [6] and in [9] was “inactive” each time. The Potency result in test [10] is “inactive”. Moreover, the max response in test [3] is 0.419% (inactive). The Potency in [7] was 24.5 µM (active) and inactive; in [8] it was 21.9 µM (active) and inactive.
In the case of `Nc1cc(Cl)c(N)c(Cl)c1`, the Potency result in [1], in test [2], in test [4], in test [5], in test [6] and in test [7] was “inactive” throughout. The Potency entry in test [8], in test [9] and in test [10] was “inactive” in each case. The max response in [3] is 25.2% (inactive).
As to `CCC/C=C/C=O`, the Potency entry in [1], in test [2], in test [4], in test [5], in test [6] and in test [7] was “inactive” each time. Further, the Potency entry in [8], in [9] and in test [10] was “inactive” throughout. Also, the max response in test [3] was -4.27% (inactive) and 1.77% (inactive).
